From PubChem BioAssay
Activity calls are given as the source filed them.

Assays:
[1] = tested on: PRMT1 (protein arginine N-methyltransferase 1); assay: PRMT1 binders on small-molecule microarrays, primary screen, biochemical, small-molecule microarray, 635 nm fluorescence (AID 1088); settings: small-molecule microarray binding, higher = more signal;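 note: binding of Prmt1 protein to compounds spotted on small-molecule microarray slides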
[2] = yeast growth modulation, basal conditions, primary screen, YJM789 clinical isolate, OD600, 24 h (AID 1089);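 note: growth of clinical yeast isolate S. cerevisiae YJM 789 seeded 1000 cells per well; test concentration not given here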; settings: S. cerevisiae YJM789 growth, higher = more signal, called active from +8 up or from −8 down
[3] = fission yeast growth modulation, primary screen, strain 972, OD600, 24 h, no modulator (AID 1090);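 note: basal condition with compound alone and no growth modifier present; test concentration not given here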; settings: S. pombe 972 growth, higher = more signal, called active from +8 up or from −8 down
[4] = S. cerevisiae growth modulation with rapamycin, primary screen, strain BY4716, OD600, 96 h (AID 1091); settings: higher = more signal, called active from +8 up or from −8 down; note: test concentration not given here
[5] = target: Torsin-1A-interacting protein 2 (Homo sapiens) (UniProt Q8NFQ8); assay: LULL1 binders on small-molecule microarray, primary screen, cell lysate, human LULL1 lysate, 635/667 nm fluorescence (AID 1092); settings: hLULL1 lysate binding, 635 nm fluorescence, higher = more signal;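 note: probe is lysate of COS7 cells overexpressing human LULL1; score merges per-feature 667 nm fluorescence with signal-to-noise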
Chain of Torsin-1A-interacting protein 2 (Homo sapiens) (Q8NFQ8 whole entry, looked up): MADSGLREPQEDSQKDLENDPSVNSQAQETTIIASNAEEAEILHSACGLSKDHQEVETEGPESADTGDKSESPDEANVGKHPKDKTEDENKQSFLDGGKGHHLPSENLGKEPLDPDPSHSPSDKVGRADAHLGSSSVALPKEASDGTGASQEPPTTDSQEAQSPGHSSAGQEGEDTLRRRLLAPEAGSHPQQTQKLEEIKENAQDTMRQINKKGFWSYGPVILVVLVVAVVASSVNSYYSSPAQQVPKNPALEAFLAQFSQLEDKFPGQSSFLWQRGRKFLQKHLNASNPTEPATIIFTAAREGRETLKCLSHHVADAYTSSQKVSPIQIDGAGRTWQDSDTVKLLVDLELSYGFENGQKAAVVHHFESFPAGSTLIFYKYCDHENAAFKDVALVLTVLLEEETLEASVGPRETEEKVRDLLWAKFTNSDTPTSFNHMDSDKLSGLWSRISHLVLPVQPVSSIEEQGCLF

[6] = E. coli growth modulation, two-sided OD650, primary screen, E. coli filamentation project, strain DRC41, 24 h (AID 1093); settings: OD650, 24 h, higher = more signal, called active from +8 up or from −8 down;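 note: MC1000 strain lacking acrAB efflux and sulA so SOS filamentation is blocked; test concentration not given here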
[7] = small-molecule microarray binders of probe aLefty2, primary screen, biochemical, biotinylated probe, 635/667 nm fluorescence (AID 1094); settings: higher = more signal;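 note: score merges spot fluorescence near 667 nm with spot signal-to-noise ratio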
[8] = tested on: Noggin (protein binding on small-molecule microarray); assay: Noggin binders on small-molecule microarray, primary screen, biochemical, 635/667 nm fluorescence (AID 1095); settings: 635 nm fluorescence, higher = more signal;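 note: score merges 667 nm feature fluorescence with signal to noise over triplicate slides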
[9] = target: Neurogenic locus notch homolog protein 3 (Homo sapiens) (UniProt Q9UM47); assay: NOTCH3 binders on small-molecule microarray, primary screen, biochemical, 635/667 nm fluorescence (AID 1096); settings: NOTCH3 binding, 635 nm fluorescence, higher = more signal
Chain of Neurogenic locus notch homolog protein 3 (Homo sapiens) (Q9UM47 whole entry, looked up): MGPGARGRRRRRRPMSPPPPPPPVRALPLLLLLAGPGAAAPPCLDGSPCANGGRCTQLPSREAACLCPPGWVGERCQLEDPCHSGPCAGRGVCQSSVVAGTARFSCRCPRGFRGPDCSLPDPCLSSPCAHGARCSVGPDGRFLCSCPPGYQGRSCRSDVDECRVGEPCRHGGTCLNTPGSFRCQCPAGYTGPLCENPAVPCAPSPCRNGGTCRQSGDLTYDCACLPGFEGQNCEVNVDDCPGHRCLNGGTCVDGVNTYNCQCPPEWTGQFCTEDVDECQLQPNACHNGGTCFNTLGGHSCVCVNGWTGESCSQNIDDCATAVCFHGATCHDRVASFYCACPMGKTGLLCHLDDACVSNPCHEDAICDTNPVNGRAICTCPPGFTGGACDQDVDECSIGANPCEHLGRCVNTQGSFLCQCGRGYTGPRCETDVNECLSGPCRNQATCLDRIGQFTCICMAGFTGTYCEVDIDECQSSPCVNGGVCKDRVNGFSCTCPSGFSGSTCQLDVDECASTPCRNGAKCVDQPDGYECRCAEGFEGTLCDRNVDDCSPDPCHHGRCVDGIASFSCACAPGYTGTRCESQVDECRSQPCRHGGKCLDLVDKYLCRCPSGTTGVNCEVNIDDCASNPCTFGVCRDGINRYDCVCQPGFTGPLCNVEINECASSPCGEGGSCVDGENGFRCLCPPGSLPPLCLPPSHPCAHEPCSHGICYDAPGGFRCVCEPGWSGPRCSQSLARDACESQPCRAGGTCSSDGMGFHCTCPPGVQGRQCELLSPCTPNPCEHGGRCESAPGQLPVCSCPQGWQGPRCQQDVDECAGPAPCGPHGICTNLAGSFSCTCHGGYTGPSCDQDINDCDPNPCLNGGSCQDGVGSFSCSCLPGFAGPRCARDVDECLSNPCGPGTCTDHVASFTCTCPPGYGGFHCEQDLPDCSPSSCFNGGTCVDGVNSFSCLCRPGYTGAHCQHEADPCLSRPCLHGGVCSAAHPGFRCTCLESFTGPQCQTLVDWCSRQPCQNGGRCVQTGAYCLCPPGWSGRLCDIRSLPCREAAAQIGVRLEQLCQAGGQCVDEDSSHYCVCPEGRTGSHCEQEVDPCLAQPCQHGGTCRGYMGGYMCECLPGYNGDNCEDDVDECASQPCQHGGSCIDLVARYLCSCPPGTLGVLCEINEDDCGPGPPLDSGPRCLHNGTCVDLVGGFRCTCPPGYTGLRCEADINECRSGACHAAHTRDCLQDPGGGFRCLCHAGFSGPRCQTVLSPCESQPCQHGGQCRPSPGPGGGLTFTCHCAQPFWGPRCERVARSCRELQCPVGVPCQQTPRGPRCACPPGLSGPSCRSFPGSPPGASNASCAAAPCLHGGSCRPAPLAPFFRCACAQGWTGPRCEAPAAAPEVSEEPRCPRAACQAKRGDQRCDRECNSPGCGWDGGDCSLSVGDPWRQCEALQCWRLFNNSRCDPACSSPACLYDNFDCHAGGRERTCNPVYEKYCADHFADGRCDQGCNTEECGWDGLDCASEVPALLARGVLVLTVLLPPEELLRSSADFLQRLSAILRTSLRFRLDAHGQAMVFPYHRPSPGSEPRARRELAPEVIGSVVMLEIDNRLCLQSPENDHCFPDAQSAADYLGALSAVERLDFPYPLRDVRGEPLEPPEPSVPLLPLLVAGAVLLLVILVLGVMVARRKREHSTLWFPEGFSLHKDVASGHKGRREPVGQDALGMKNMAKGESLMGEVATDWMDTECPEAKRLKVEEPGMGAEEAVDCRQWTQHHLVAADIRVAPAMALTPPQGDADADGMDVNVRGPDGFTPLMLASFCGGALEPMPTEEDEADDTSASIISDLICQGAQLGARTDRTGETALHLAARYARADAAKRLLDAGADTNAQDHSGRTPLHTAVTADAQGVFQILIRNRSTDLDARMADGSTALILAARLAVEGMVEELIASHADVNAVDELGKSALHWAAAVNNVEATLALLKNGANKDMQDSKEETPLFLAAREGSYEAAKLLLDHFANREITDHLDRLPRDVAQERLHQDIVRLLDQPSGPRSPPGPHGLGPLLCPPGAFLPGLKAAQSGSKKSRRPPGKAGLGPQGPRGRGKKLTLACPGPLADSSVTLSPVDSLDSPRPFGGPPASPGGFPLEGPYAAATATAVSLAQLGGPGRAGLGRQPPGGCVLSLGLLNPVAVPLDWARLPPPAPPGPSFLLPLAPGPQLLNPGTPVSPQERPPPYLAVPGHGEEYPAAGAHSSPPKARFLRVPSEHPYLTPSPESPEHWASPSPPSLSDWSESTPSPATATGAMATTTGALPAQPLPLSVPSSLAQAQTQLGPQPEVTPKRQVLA

[10] = small-molecule microarray binders of probe aEGFR, primary screen, biochemical, biotinylated probe, 635/667 nm fluorescence (AID 1097); settings: higher = more signal;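 note: probe is a biotinylated anti-EGFR antibody binding compounds printed on slides; score combines fluorescence near 667 nm and signal to noise of each spot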
[11] = tested on: Plasmodium falciparum Sir2 (PF13_0152, Sir2A); assay: pfSir2 binders on small-molecule microarrays, primary screen, biochemical, small-molecule microarray, 635 nm fluorescence (AID 1098); settings: small-molecule microarray binding, fluorescence 635 nm; higher = more signal;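 note: score merges spot fluorescence intensity with its signal-to-noise ratio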
[12] = small-molecule microarray binders of probe aDKK1, primary screen, biochemical, biotinylated probe, 635/667 nm fluorescence (AID 1099); settings: higher = more signal;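 note: score merges 667nm spot fluorescence with signal to noise across triplicate slides; reference of the scale not given here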
[13] = small-molecule microarray binders of probe aCHRDL2, primary screen, biochemical, biotinylated probe, 635/667 nm fluorescence (AID 1100); settings: higher = more signal
[14] = splicing luciferase reporter signal modulators, primary screen, spliceosome inhibition project, cell-based, HEK293, splice +/- reporter (AID 1101); settings: luminescence, 24 h, higher = more signal, called active from +8 up or from −8 down;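 note: HEK293 cells carrying a splicing-competent luciferase reporter gene; test concentration not given here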
[15] = target: Fibroblast growth factor 10 (Homo sapiens) (UniProt O15520); assay: FGF10 binders on small-molecule microarrays, primary screen, biochemical, small-molecule microarray, 635 nm fluorescence (AID 1102); settings: FGF10 binding, fluorescence 635 nm, higher = more signal
Chain of Fibroblast growth factor 10 (Homo sapiens) (O15520 whole entry, looked up): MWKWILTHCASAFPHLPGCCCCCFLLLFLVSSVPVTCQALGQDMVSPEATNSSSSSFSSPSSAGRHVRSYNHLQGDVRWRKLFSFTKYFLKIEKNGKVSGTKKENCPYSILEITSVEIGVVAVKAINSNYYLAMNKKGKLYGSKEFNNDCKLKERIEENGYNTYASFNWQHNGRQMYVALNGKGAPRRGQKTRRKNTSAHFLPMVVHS

[16] = tested on: glycogen synthase kinase-3 (GSK3A per assay name; protocol says GSK3B); assay: GSK3 binders on small-molecule microarrays, primary screen, biochemical, small-molecule microarray, 635 nm fluorescence, GSK3A (AID 1103); settings: small-molecule microarray binding, fluorescence 635 nm; higher = more signal; note: the record names both GSK3A and GSK3B
[17] = target: Epidermal growth factor receptor (Homo sapiens) (UniProt P00533); assay: EGFR binders on small-molecule microarrays, primary screen, biochemical, small-molecule microarray, 635 nm fluorescence (AID 1104); settings: EGFR binding, higher = more signal;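 note: score merges 667 nm emission intensity with spot signal to noise over triplicate slides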
Chain of Epidermal growth factor receptor (Homo sapiens) (P00533 whole entry, looked up): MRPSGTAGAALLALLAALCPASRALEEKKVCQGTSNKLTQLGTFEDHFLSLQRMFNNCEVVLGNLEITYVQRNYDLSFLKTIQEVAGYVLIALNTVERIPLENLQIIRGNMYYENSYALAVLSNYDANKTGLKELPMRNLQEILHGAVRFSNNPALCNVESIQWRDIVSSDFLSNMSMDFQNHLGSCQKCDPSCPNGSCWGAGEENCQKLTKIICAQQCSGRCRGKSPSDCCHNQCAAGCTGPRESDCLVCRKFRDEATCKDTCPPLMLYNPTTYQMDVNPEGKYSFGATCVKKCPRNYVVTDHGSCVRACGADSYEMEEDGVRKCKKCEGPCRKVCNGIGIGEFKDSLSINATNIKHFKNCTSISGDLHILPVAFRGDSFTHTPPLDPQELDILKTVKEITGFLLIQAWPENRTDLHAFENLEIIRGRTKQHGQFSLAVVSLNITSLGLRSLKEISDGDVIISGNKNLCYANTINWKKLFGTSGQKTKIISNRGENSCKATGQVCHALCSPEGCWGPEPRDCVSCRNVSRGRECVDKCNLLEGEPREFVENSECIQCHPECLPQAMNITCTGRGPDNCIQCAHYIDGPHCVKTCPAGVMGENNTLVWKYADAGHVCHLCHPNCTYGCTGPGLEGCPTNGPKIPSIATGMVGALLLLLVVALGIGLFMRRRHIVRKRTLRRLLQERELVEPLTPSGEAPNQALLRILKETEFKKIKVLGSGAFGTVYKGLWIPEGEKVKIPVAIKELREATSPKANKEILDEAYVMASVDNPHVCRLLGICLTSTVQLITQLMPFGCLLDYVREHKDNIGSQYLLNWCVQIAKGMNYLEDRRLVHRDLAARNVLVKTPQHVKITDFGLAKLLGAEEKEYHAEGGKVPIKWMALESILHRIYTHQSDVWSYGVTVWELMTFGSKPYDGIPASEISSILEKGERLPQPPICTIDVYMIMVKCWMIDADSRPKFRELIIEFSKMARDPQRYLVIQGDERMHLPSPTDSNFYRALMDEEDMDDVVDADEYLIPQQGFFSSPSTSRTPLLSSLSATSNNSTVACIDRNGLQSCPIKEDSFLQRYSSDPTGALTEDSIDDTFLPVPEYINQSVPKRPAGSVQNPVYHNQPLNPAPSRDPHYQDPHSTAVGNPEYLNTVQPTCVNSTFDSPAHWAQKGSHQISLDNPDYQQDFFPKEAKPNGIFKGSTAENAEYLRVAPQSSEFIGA

[18] = target: Follistatin-related protein 3 (Homo sapiens) (UniProt O95633); assay: FSTL3 binders on small-molecule microarrays, primary screen, biochemical, small-molecule microarray, 635 nm fluorescence (AID 1105); settings: FSTL3 binding, higher = more signal;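 note: score merges emission near 667 nm and signal to noise per printed spot across three slides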
Chain of Follistatin-related protein 3 (Homo sapiens) (O95633 whole entry, looked up): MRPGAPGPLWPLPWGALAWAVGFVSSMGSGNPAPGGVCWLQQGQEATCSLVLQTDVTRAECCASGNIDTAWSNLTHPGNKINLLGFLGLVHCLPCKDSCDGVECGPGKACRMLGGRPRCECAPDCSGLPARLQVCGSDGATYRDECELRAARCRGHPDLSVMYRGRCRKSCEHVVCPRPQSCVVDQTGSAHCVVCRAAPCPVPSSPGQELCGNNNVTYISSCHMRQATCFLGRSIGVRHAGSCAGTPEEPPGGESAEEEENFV

[19] = target: Dickkopf-related protein 1 (Homo sapiens) (UniProt O94907); assay: DKK1 binders on small-molecule microarrays, primary screen, biochemical, small-molecule microarray, 635 nm fluorescence scan (AID 1106); settings: DKK1 binding, higher = more signal;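 note: score merges emission near 667 nm with signal to noise over three replicate slides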
Chain of Dickkopf-related protein 1 (Homo sapiens) (O94907 whole entry, looked up): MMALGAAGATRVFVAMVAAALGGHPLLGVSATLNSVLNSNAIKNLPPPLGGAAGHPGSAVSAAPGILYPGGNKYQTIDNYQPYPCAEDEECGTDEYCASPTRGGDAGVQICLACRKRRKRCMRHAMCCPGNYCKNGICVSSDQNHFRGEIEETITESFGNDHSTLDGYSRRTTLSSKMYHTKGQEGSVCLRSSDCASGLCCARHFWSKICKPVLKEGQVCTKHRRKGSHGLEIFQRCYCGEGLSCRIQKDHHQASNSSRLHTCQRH

[20] = tested on: Inhibin beta A chain (activin A); assay: INHBA (activin A) binders on microarrays, primary screen, biochemical, small-molecule microarray, 635 nm fluorescence scan (AID 1107); settings: small-molecule microarray binding, higher = more signal;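 note: mouse activin A protein probed at 4.33 µg/mL on printed slides; score merges bound-protein fluorescence near 667 nm with spot signal-to-noise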

Row | SMILES | composite z-score [1] | z-score [2] | z-score [3] | z-score [4] | composite z-score [5] | z-score [6] | composite z-score [7] | composite z-score [8] | composite z-score [9] | composite z-score [10] | composite z-score [11] | composite z-score [12] | composite z-score [13] | z-score [14] | composite z-score [15] | composite z-score [16] | composite z-score [17] | composite z-score [18] | composite z-score [19] | composite z-score [20]
1 | CC(C)[Si]1(C(C)C)OCc2cc(-c3ccc(-c4ccc(Cl)c(Cl)c4)o3)nc(CCc3ccccc3)c21 | -0.45 | -0.773 (inactive) | -3.07 (inactive) | 0.952 (inactive) | 0.797 | 1.15 (inactive) | -0.19 | 0.0365 | -0.428 | -0.218 | 0.508 | -0.0914 | -0.17 | -2.1 (inactive) | 0.187 | -0.181 | -0.833 | 0.169 | 0.32 | 0.536
2 | CC(C)C[C@@H]1NC(=O)[C@H]2C[C@@H](C(=O)NCCCCCN)[C@@H](c3cccc(OCCO)c3)N2C1=O | 0.808 | -3.54 (inactive) | -0.726 (inactive) | -1.04 (inactive) | 0.872 | 0.545 (inactive) | 0.13 | -0.993 | 0.135 | -0.14 | 0.481 | 0.206 | 0.235 | -1.76 (inactive) | -0.361 | -0.389 | 0.125 | -0.348 | 0.183 | -0.762
3 | C=C(COC)C(=O)CC[C@H](OC(C)=O)c1ccc(OCCO)cc1 | 1.44 | 0.389 (inactive) | -2.5 (inactive) | -1.06 (inactive) | -0.451 | 1.39 (inactive) | -0.211 | 1.93 | 0.711 | -0.0387 | 0.761 | -0.0747 | -0.0486 | -1.5 (inactive) | 1.35 | -0.143 | -0.0056 | 0.576 | 0.722 | 0.136
4 | C=C(CCCC)C(=O)CC[C@H](OC(C)=O)c1ccc(OCCO)cc1 | -0.0507 | -1.62 (inactive) | -6.78 (inactive) | -2.54 (inactive) | -0.835 | 2.19 (inactive) | -0.269 | -0.469 | -0.829 | -0.16 | 0.56 | -0.262 | 0.0984 | -0.942 (inactive) | -0.509 | -1.24 | -0.448 | -0.746 | -0.8 | -0.146
5 | CN1C(=O)C2C=CC(C(O)c3cc(C(F)(F)F)cc(C(F)(F)F)c3)N(NC(=O)OC(C)(C)C)C2C1=O (stereo not given) | 1.56 | -0.403 (inactive) | -0.983 (inactive) | -0.314 (inactive) | 3.61 | -0.0262 (inactive) | 0.322 | 0.421 | 0.995 | 0.0169 | 0.733 | 0.781 | 1.05 | -0.149 (inactive) | 0.959 | 1.3 | 0.497 | 1.32 | -0.868 | 0.279
6 | CC1CC/C=C\[C@H]2OC34C=CCN(C(C)(C)C)C(=O)[C@H]3N(C(CO)C(C)C)C(=O)[C@@H]4C2C(=O)O1 (stereo not given in full) | -0.447 | -1.38 (inactive) | -0.429 (inactive) | -0.851 (inactive) | 2.5 | -0.515 (inactive) | -0.147 | 0.476 | 0.551 | -0.0968 | 0.337 | -0.193 | -0.347 | 0.792 (inactive) | 0.352 | 0.156 | -0.33 | 0.27 | 0.391 | 0.524
7 | CCCNC(=O)[C@@]1(Sc2ccc(C)cc2)CC(=O)N(C2CCCCC2)[C@@H]1c1ccc(CO)cc1I | 1.56 | -1.2 (inactive) | 0.554 (inactive) | -0.133 (inactive) | 2.44 | 0.19 (inactive) | -0.273 | -0.447 | 0.298 | -0.0643 | 1.56 | 0.548 | 0.91 | -0.703 (inactive) | 0.382 | 0.718 | -0.0215 | 0.192 | -0.122 | -0.277
8 | COc1ccc([Si](C)(C)[C@H]2[C@H](CCO)O[C@@]3(C(=O)N(Cc4ccccc4)c4ccc(N5C(=O)c6ccccc6Oc6ccccc65)cc43)[C@@H]2C)cc1 | 1.12 | -0.234 (inactive) | 0.723 (inactive) | 4.27 (inactive) | 1.94 | 1.25 (inactive) | -0.114 | -0.355 | 0.427 | -0.174 | 0.365 | -0.167 | -0.123 | -0.916 (inactive) | 0.0351 | -0.512 | -0.124 | -0.734 | 0.0449 | 0.201
9 | C=CCC(OC(C)=O)[C@@H]1[C@@H](N(Cc2ccc(-c3cccc(C(F)(F)F)c3)o2)C(=O)Cc2ccc(OC)cc2)c2cc(OCCCO)ccc2N1C(=O)Cc1ccc2ccccc2c1 (stereo not given in full) | 0.466 | 0.807 (inactive) | 0.243 (inactive) | -0.386 (inactive) | 0.958 | -0.406 (inactive) | -0.0654 | -0.621 | -0.246 | -0.217 | 0.946 | -0.178 | 0.406 | -1.16 (inactive) | -0.0775 | -0.953 | -0.749 | -0.475 | -0.274 | 0.613
10 | C=C(/C(=C/C[C@@H](OC(C)=O)c1ccc(OCCO)cc1)c1cc(C(=O)OC)ccc1OC)C(C)C | 0.629 | -0.265 (inactive) | 0.272 (inactive) | -1.5 (inactive) | 1.21 | -0.268 (inactive) | -0.152 | 0.902 | 0.843 | -0.176 | 1.28 | 0.0968 | 0.0396 | 0.0641 (inactive) | 1.08 | 0.263 | -0.461 | 0.231 | 0.328 | 0.59
